Only a selection was taken, and hits are over-represented in it overall.
p53 reactivator: re-activators of mutant p53. H1299 p53-A138V BP100-luciferase reporter, luminescence, 24 h. Potency, µM (top dose mostly 92.2 µM), without a hit: at the highest dose activity change, positive = activation, hits mostly activators. actives 0.063% (n = 320,000); note: % of control where 0% means no effect; nearly all actives have a fitted effect of over 45% in size
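H1299 (p53-null), stable ts p53-A138V + BP100-Luc; 1000 cells/well, Opti-MEM/10% FBS; cpd 4 pt, 1:5; 24 h, 37 deg C, 5% CO2; detection reagent 10 min RT; luminescence.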
USP2a inh: blocks human ubiquitin-specific protease USP2a; USP2 core, Ub-CHOP2 coupled fluorogenic reporter, 485/531; actives 0.01% (n = 330,000); Potency, µM (titrated, usually from 38.3 µM), for the others: at the highest dose activity change, negative = inhibition, actives largely listed as inhibitors; AID 463254; O75604;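 note: plate controls were DMSO wells for no effect and full inhibition by NEM control for full effect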
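Deubiquitinase activity read as fluorescence (485/531 nm) after Ub-CHOP2 cleavage activates the enterokinase reporter on its substrate; USP2 core 10nM, Ub-CHOP2 and substrate 25nM each, 30min compound preincubation then 60min RT; data normalized to NEM, curves fitted.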
Integrin act MD: activates integrin-mediated alleviation for muscular dystrophy | alpha7betagal myoblasts, beta-gal FDG fluorescence, 48 h | Potency, µM (top dose mostly 38.3 µM), for the others: at the highest dose activation, hits mostly activators | actives 0.064% (n = 350,000) | AID 624291;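 note: 100% = response of the positive control SU9516; nearly all actives have a fitted effect of over 60% in size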
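alpha7betagal+/- myoblasts (passage 13, 250/well) treated 48 h at 37C with compounds at 1:260 dilution of DMSO stock. Lysed, then beta-galactosidase activity read as FDG fluorescence (ex 480/em 540) after 30 min, with pre-read for autofluorescence.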
ClpP mod: qHTS Assay for Activators of ClpP | ATP-dependent Clp protease proteolytic subunit (Bacillus subtilis (strain 168)), P80244 | purified B. subtilis ClpP, FRET peptide cleavage, 20 min | Potency, µM (highest dose often 57.5 µM), for the others: at the highest dose activity change, negative = active | actives 1.9% (n = 340,000) | AID 651965, 2013; active = well fitted falling curve with a large enough effect; inconclusive = small, poorly fitted or top-dose-only effect; inactive = no such curve, though single readings can be large or run the other way; note: the source files actives as falling curves though it sought activators and does not explain the sign; nearly all actives have a fitted effect of over 65% in size
Target sequence (P80244 whole entry, looked up): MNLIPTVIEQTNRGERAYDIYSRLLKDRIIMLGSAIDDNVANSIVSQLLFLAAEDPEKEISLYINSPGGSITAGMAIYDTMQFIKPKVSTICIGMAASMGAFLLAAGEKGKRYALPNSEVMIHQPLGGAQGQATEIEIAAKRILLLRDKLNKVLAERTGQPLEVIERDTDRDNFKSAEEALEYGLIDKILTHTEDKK
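Buffer: 100 mM Tris/HCl pH8, 100 mM KCl, 0.05% low protease BSA, 2.5% glycerol, 0.01% Tween-20. ClpP 10 microg/mL final; 20 min RT; delta FRET normalized to ADEP and DMSO controls.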
Eya2 phos inh: blocks the phosphatase activity of human Eya2 | actives 0.006% (n = 330,000) | recombinant Eya2, OMFP fluorescence dephosphorylation (OMFP is methylfluorescein phosphate) | Potency, µM (doses to about 76.9 µM), for the others: top-dose activity, negative = inhibition, most hits filed as inhibitors | O00167; note: % is set by controls: 0 for no effect and ±100 for the full control effect
Target sequence (O00167 whole entry, looked up): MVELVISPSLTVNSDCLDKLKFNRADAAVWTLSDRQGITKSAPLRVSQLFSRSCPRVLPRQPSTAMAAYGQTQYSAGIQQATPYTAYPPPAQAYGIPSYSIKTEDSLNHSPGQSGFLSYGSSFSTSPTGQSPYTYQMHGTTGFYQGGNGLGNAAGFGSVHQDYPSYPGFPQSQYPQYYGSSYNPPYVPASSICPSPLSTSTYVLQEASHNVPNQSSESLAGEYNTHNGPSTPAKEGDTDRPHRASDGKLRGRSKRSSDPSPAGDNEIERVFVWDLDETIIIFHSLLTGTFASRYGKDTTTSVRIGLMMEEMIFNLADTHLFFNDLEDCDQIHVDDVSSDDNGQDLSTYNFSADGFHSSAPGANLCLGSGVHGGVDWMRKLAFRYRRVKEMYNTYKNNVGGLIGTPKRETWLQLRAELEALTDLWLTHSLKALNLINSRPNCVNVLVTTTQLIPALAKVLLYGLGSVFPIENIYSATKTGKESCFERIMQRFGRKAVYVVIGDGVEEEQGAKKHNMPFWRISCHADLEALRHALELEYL
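Eya2 (0.2 uM) preincubated 10 min at ambient with compound, then OMFP substrate added at 50 uM; 10 min reaction in 50 mM HEPES pH 7.5, 50 mM NaCl, 5 uM MgCl2, 0.05% BSA, 1 mM DTT. Fluorescence read at Ex 485/Em 525 nm.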
Mm-Cpn inhibitor: inhibitors of Methanococcus maripaludis chaperonin TRiC (MmCpn) | purified Mm-Cpn ATPase, ADP Transcreener TR-FRET | Potency, µM (doses to about 76.9 µM), without a hit: top-dose activity, negative = inhibition, hits mostly inhibitors | actives 0.031% (n = 330,000) | AID 504842; note: % is set by controls: 0 for no effect and ±100 for the full control effect; nearly all actives have a fitted effect of over 80% in size
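ATPase turnover read by TR-FRET ADP competition (Eu cryptate antibody/ADP-d2, 665/590 nm): 10uM ATP final, 25nM Mm-CPN final, 30 min 37degC after 10-min compound preincubation, pH 7.4 Tris/KCl/MgCl2/DTT buffer.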
Active calls of the source: *; ? = inconclusive; · = no result given; [ ] = dose if it differs, or a comment. Unless noted, calls come from the whole dose curve; as a rule, active = well fitted curve in the direction sought with a large enough effect; inconclusive = small, poorly fitted or top-dose-only effect, or another doubt; inactive = no such curve, though single readings can be large; an effect the other way counts as inactive or inconclusive. Potency is the fitted concentration of half-maximal effect.

SMILES	p53 reactivator	USP2a inh	Integrin act MD	ClpP mod	Eya2 phos inh	Mm-Cpn inhibitor
CCC(Sc1ncccc1C(=O)Oc1cccc([N+](=O)[O-])c1)C(=O)Nc1ccccc1OC (centres undefined)	20%	-1%	13%	35µM*	7%	-6%
CCCCNC(=S)N1CCN(CC)CC1	5%	0%	?	·	-4%	3%
CC1(C(=O)NC2CCCCC2)Cc2ccccc2C(=O)N1Cc1ccccc1Cl (centres undefined)	·	·	·	32µM*	·	·
Cc1cc(OCc2nn[nH]n2)c2c(C)c(CC(=O)O)c(=O)oc2c1	5%	-1%	9%	?	-9%	-3%
O=C(Nc1ccc(OC(F)(F)C(F)F)c(NC(=O)c2ccc(F)cc2)c1)c1ccc(F)cc1	·	·	0%	-1%	·	·
Cc1ccc(S(=O)(=O)N2CCN(c3nc(-c4ccncc4)nc4ccccc34)CC2)cc1	·	·	·	2%	·	·
CCc1ccc(OCCn2c(CCNC(=O)C3CCCCC3)nc3ccccc32)cc1	·	·	·	-1%	·	·
COCC(C)n1c(SCC(=O)N2CCc3ccccc3C2)nc2ccccc2c1=O (centres undefined)	-12%	-8%	0%	13µM*	-8%	0%
O=C(Nc1ccccc1C(F)(F)F)N1CCC(CN2CCc3ccccc3C2)CC1	·	·	·	-6%	·	·
CN1C(=O)c2cccc3c(Cl)ccc(c23)C1=O	-2%	-1%	9%	16µM*	3%	-3%
CCn1cc(C(=O)O)c(=O)c2cc(OC)ccc21	-1%	-1%	-6%[7.66 µM]	32µM*	16%	0%
Cc1ccc2cc(C#N)c(NCCNC(=O)C3CC3)nc2c1C	2%	0%	-6%[7.66 µM]	35µM*	5%	2%
Cc1ccc2[nH]cc(C(O)c3c[nH]c4ccc(C)cc34)c2c1	·	·	·	-1%	·	·
Cc1cccc(-c2cc3nc4c(c(NCc5ccco5)n3n2)CCCC4)c1	?	-6%	-39%	28µM*	-22%	-6%
NC(=O)c1c(NC(=O)c2noc3c2CCCC3)sc2c1CCCC2	·	·	·	0%	·	·
Cc1cccc(NS(=O)(=O)c2cccs2)n1	4%	0%	-3%	20µM*	-4%	-1%
O=C(CSc1ncnc2sc3c(c12)CCCCC3)NCc1ccco1	26%	5%	-40%	-7%	-17%	-7%
COc1ccc(C2(OC)Oc3cc(OC)ccc3C(=O)C2(O)OC)cc1 (centres undefined)	·	·	-18%	32µM*	·	·
CCc1ccc(-n2nc(CO)c(C(=O)NCc3ccccn3)n2)cc1	·	·	·	14µM*	·	·
CN1CCCCCC1=Nc1ccc([N+](=O)[O-])cc1	·	·	-17%	11µM*	·	·
CC(C)Oc1ccc(CNC(=O)c2cc3cccc4c3n2CC(C)S4)cc1 (centres undefined)	·	·	·	32µM*	·	·
Cc1ccc(S(=O)(=O)N2CCN(c3nc(C(C)C)c4c(c3C#N)CC(C)(C)OC4)CC2)cc1	-1%	-1%	17%	14µM*	-20%	0%
O=C(COC(=O)CCCN1C(=O)c2cccc3cccc(c23)C1=O)Nc1cccc(C(F)(F)F)c1	-7%	0%	17%	28µM*	-1%	-7%
CCc1nnc2sc(-c3ccc(NC(=O)c4ccc5c(c4)OCCO5)cc3)nn12	-7%	2%	-16%	28µM*	-1%	-1%
CCc1ccc(C(c2ccccc2)c2c[nH]c3ccc(C)cc23)s1 (centres undefined)	·	·	·	-9%	·	·
SMILES	p53 reactivator	USP2a inh	Integrin act MD	ClpP mod	Eya2 phos inh	Mm-Cpn inhibitor
Cn1c(=O)c(=O)n(C)c2cc(N3CCCC3)c(NC(=O)c3ccc(C(C)(C)C)cc3)cc21	·	·	·	35µM*	·	·
O=C(CC1N=C2c3ccccc3N=C(SCC(=O)Nc3cccc(Cl)c3)N2C1=O)NCc1cccs1 (centres undefined)	·	·	·	-6%	·	·
O=C(c1cccnc1)N1N=C(c2cccs2)CC1c1ccc(F)cc1 (centres undefined)	-2%	1%	-37%	·	17%	-12%
c1ccc(OCc2nc3c4c(ncn3n2)-c2ccccc2CC42CCCC2)cc1	-3%	4%	25%	13µM*	3%	-12%
Cc1ccc2cccc(SCC(=O)N3CCOCC3)c2n1	8%	1%	-12%	28µM*	-3%	0%
Cc1cccn2c(=O)c(C=Nc3ccc(Cl)cc3)c(NCCO)nc12	-5%	4%	2%	28µM*	9%	0%
CCOc1ccccc1-c1nn2c(Cc3ccccc3)nnc2s1	-9%	-1%	17%	25µM*	2%	-5%
Cc1ccccc1C(c1c(C)n(C)n(-c2ccccc2)c1=O)c1c(C)n(C)n(-c2ccccc2)c1=O	·	·	·	0%	·	·
Cc1cccc(OCC(=O)Nc2cc(-c3nc4cc(Cl)ccc4o3)ccc2C)c1	·	·	·	4%	·	·
COC(=O)c1[nH]c2cccc(OC)c2c1NC(=O)CN1CCOCC1	-2%	-2%	10%	18µM*	-1%	-3%
CCCC(c1nnnn1CCc1ccccc1)N1CCC(C(N)=O)CC1 (centres undefined)	-1%	-1%	5%	-2%	6%	-1%
Nc1nonc1-c1nc2ccccc2n1CC(=O)N1CCCCC1	-4%	0%	2%	-1%	11%	1%
CC(=O)N(CC(=O)O)c1ccccc1	0%	2%	-15%	18µM*	-2%	0%
Oc1ccccc1CNc1cnc2ccccc2c1	?	-4%	-43%	28µM*	-17%	1%
Cc1ccc2nc(-c3ccncc3)cc(-c3ccccc3)c2c1	-8%	-2%	11%	?	4%	1%
O=C(Nc1ccccc1Br)c1cnn2c1NC(=C1CC1)C=C2C(F)F	·	·	·	155%	·	·
COc1cccc(C(=O)N2c3nc(-c4ccco4)nn3C3(CCCCC3)[C@@H]3CCCC[C@@H]32)c1	·	·	·	0%	·	·
Cc1cc(=O)oc2cc(OCC(=O)NCc3ccccn3)ccc12	3%	1%	31%	25µM*	11%	-1%
O=C(Nc1ccc(-c2nc3ccccc3o2)cc1)C1CCCO1 (centres undefined)	·	-4%	7%[7.66 µM]	16µM*	4%	1%
CC(=O)Nc1ccc(/C=C/c2nc3ccccc3s2)cc1	·	·	·	2%	·	·
CCOc1ccc(N(CC)S(=O)(=O)N2CCCC(C(=O)Nc3ccc(NC(C)=O)cc3)C2)cc1 (centres undefined)	·	·	·	-2%	·	·
Cc1cccc(Oc2ncnc3oc(-c4ccccc4)cc23)c1C	-4%	1%	3%	28µM*	-22%	2%
CCN1CCN(Cc2c(O)ccc3c(=O)c(-c4ccc(OC)c(OC)c4)c(C)oc23)CC1	-1%	1%	22%	28µM*	-1%	0%

Screening results (PubChem)
